In PubChem BioAssay (Tox21):
Records with an inconclusive call do not appear. A number with no mark means an inactive call. Calls come from the whole dose curve.

Test: cAMP Responsive Elements (CRE) small molecule agonists, cell-based qHTS assay (AID 1963590)
Settings: CRE-bla HEK293T, beta-lactamase FRET ratio, 3 h; series mostly up to 92.4 µM; activation: at the top concentration
Excerpt: U.S. Tox21 Program National Center for Advancing Translational Sciences [NCATS] Division of Preclinical Innovation [DPI] U.S. Environmental Protection Agency [EPA] National Institutes of Environmental Health Sciences [NIEHS] National Toxicology Program [NTP] U.S. Food and Drug Administration [FDA] Tox21 Assay Overview: CREB (cyclic-AMP Responsive Element Binding Protein) is a cellular transcription factor. It binds to certain DNA sequences called cAMP Responsive Elements (CRE) and regulates the transcription of the genes. […] This cell line can be used to find agonists/antagonists of the cyclic AMP signaling pathway. The activation of the report gene under culture conditions can be detected by fluorescence intensity. This cell line has been used to screen the Tox21 10K compound library to identify agonists that induce oxidative stress.
Tox21 Assay Protocol Summary: CRE-bla Hek 293T cells were suspended in assay medium (DMEM containing 10% dialyzed FBS, 0.1 mM NEAA, 1 mM sodium pyruvate and 25 mM HEPES) and dispensed at 2,000 cells/5 uL /well into 1536-well black wall/clear bottom plates using a Multidrop Combi (ThermoFisher Scientific, Waltham, MA) dispenser. After the assay plates were incubated at 37 C/5% CO2 for 18 hrs, 23 nL of compounds dissolved in DMSO, positive controls or DMSO only was transferred to the assay plate by a pintool workstation (Kalypsys, San Diego, CA). After the plates were incubated at 37 C/5% CO2 for 3 hrs, 1 uL of LiveBLAzer B/G FRET substrate (Invitrogen, Carlsbad, CA) was added to each well using Bioraptr Flying Reagent Dispenser (FRD, Aurora Discovery, San Diego, CA). The plates were incubated at room temperature for 2 h.
% is set by controls: 0 for no effect and ±100 for the full control effect.

Row | SMILES | activation
1 | O=C=Nc1ccc(Cl)cc1 | -0.604%
2 | C[C@H]1[C@@H]2Cc3ccc(O)cc3[C@@]1(C)CCN2C | 0.296% [at 240 µM]
3 | CSC(C)(C)/C=N/O | 0.889%
4 | CCCN(CCCl)c1c([N+](=O)[O-])cc(C(F)(F)F)cc1[N+](=O)[O-] | -5.35%
5 | CCN(CC)C(=O)Cl | 1.13%
6 | CCOP(=O)(SC(C)CC)N1CCSC1=O (stereo not given) | 2.86%
7 | C[C@@H](N)[C@@H](O)c1ccccc1 | 0.334% [at 42.5 µM]
8 | CCCN(CCC)CCc1c[nH]c2ccccc12 | -0.875%
9 | COC(=O)N(OC)c1ccccc1COc1ccn(-c2ccc(Cl)cc2)n1 | 1.13%
10 | CN1C2CCC(C)(C)C1CC(OC(=O)C(O)(c1cccs1)c1cccs1)C2 (stereo not given) | 5.75% [at 42.5 µM]
11 | NC(=O)CI | 0.136%
12 | COc1ccc(CN2CCNCC2)c(OC)c1OC | -0.0451% [at 42.5 µM]
13 | COc1cc(OC)c(OC)cc1C=O | 29.7%
14 | CC(O)CCl (stereo not given) | -0.177%
15 | CNC(=O)/C=C(\C)OP(=O)(OC)OC | 1.37%
16 | CCCCCCCCc1ccc(O)cc1 | 5.64%
17 | CCC1(c2ccccc2)C(=O)N=C(O)NC1=O (stereo not given) | 16.7%
18 | CCN[C@@H](C)Cc1cccc(C(F)(F)F)c1 | 0.49% [at 42.5 µM]
19 | Cc1nc2ccccc2c(=O)n1-c1ccccc1Cl | 4.22%
20 | COc1cc(CC(C)N)cc2c1OCO2 (stereo not given) | 0.502%

Row | SMILES | activation
21 | CC(C)(C)C(O)C(Oc1ccc(-c2ccccc2)cc1)n1cncn1 (stereo not given) | 6.99%
22 | Cc1ccn2nc(S(=O)(=O)Nc3c(F)cccc3F)nc2n1 | -1.25%
23 | SCc1ccccc1 | 0%
24 | CC(=O)O.CC(=O)O.CC(=O)O.CC(=O)O.CC(=O)O.CC(=O)O.CC(=O)O.O.O.[Cr].[Cr].[Cr] | -0.0784%
25 | C=CCN1CC[C@]23c4c5ccc(O)c4O[C@H]2C(=O)CC[C@@]3(O)[C@H]1C5 | -0.673% [at 42.5 µM]
26 | O=C1CC[C@@]2(O)[C@H]3Cc4ccc(O)c5c4[C@@]2(CCN3CC2CC2)[C@H]1O5 | -0.145% [at 42.5 µM]
27 | CCN(CC)C(C)C(=O)c1ccccc1 (stereo not given) | -0.204% [at 42.5 µM]
28 | CSc1nc(N=[N+]=[N-])nc(NC(C)C)n1 | -1.58%
29 | CC(C)N(C(=O)COc1nnc(C(F)(F)F)s1)c1ccc(F)cc1 | 0.275%
30 | COC(=O)/C=C(\C)OP(=O)(OC)OC | 1.11%
31 | CNC(=O)N(C)c1nc2ccccc2s1 | -3.44%
32 | O=[N+]([O-])C(Br)(CO)CO | -0.326%
33 | CC#Cc1cc(C)nc(Nc2ccccc2)n1 | -0.463%
34 | Oc1cccc(Cl)c1Cl | -2.96%
35 | CCc1cc2c(s1)-n1c(C)nnc1CN=C2c1ccccc1Cl | 2.27% [at 42.5 µM]
36 | CCOP(=S)(OCC)SCCl | 2.1%
37 | CCOC(=O)Cc1ccccc1 | 0.0588%
38 | Oc1ccccc1Br | 0.766%
39 | Clc1cccc2ccccc12 | 0.0579%
40 | CCCCCCCCCC(=O)O[C@H]1CC[C@H]2[C@@H]3CCC4=CC(=O)CC[C@@H]4[C@H]3CC[C@]12C | 1.07% [at 42.5 µM]
